# In PubChem BioAssay (NCI):
# Values joined by “and” are separate entries in the source; they are usually repeats but may differ in a detail not shown here. Identical values can stand only once. The panel holds about 83,000 compounds, 20% with a hit somewhere; the sample as a whole holds those more often.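 For each line, cells grew in 96-well plates with the test compound present at a single concentration for 48 hours.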 Active and inactive are the calls of the source. How the source made its calls: active means growth percent below 10; inactive means the rest.
# Test system: MDA-MB-468 breast
# Experiment: NCI-60 one-dose screen, 48 h (100 = growth as untreated, 0 = no growth, -100 = all killed)
# Conditions: 10 µM unless noted
row,SMILES,growth
1,CC(C)(O)c1cncc(-c2ccc3ncc(C#N)c(N4CCc5cc(F)c(Cl)cc54)c3c2)c1,10.2% (inactive)
2,COc1ccc(N2CCN(c3ccc(NC4=C(Cl)C(=O)c5ncccc5C4=O)cc3)CC2)cc1,-53.9% (active)
3,COc1cc(/C=C2\C(=O)Nc3ccccc32)ccc1OCc1ccc(F)cc1,102% (inactive)
4,CC(Oc1ccc(C(=O)O)cc1C(F)(F)F)c1ccc(Oc2ccccc2)cn1 (stereo not given),97.3% (inactive)
5,CCCCCCC(CCCC)COC(=O)c1ccc(Cl)cc1 (stereo not given),96.2% (inactive)
6,COc1cc(NS(C)(=O)=O)ccc1Nc1c2ccccc2nc2ccccc12,-3.7% (active) and -17.8% (active)
7,CCOC(=O)Nc1ccc(-c2nc(-c3cccc(O)c3)c(-c3ccnc(Br)c3)[nH]2)cc1,10.7% (inactive)
8,Cc1cc2c(cc1C)[n+](Cc1ccc3ccccc3n1)cn2Cc1ccc2ccccc2n1,-35.5% (active)
9,Nc1cccc2cccc([N+](=O)[O-])c12,109% (inactive)
10,CCCC(C)c1cc(Cc2cc(Cl)cc(Cl)c2O)c(O)c(Cc2cc(Cl)cc(Cl)c2O)c1 (stereo not given),-1.2% (active)
11,O=C1/C(=C/c2ccccc2[N+](=O)[O-])Cc2ccccc21,-46.2% (active) and -17.9% (active)
12,O=C(CNc1nnc(-c2ccc(Cl)cc2)o1)Nc1ccc(-c2nc3ccccc3s2)cc1,-10.2% (active)
13,COc1ccc(C2=NN(C(=O)c3cc(OC)c(OC)c(OC)c3)C(c3ccc(C#N)cc3)C2)cc1OC (stereo not given),-25.8% (active)
14,COc1ccccc1OCC(O)CO (stereo not given),114% (inactive) and 92.9% (inactive)
15,CN1CCN(Cc2ccc(NC(=O)c3cncc(C#Cc4cnc5ccc(N)nn45)c3)cc2C(F)(F)F)CC1,25.5% (inactive)
16,COc1cc2c(cc1-c1c(C)noc1C)ncc1nc(C3CCC(F)(F)CC3)n(C3CCC(OC(F)F)CC3)c12 (stereo not given),43.4% (inactive)
17,CCOC(=O)c1ccc2c(c1)c1c(C)c3cnccc3c(C)c1n2C,-81.8% (active)
18,CCCCN(CCCC)CC(C)(C)C(O)c1ccc(OC)c2ccccc12 (stereo not given),41.8% (inactive)
19,O=C1CCC(C(=O)N/N=C/c2ccc([N+](=O)[O-])cc2)N1 (stereo not given),110% (inactive)
20,O=C(O)c1ccccc1Oc1cc(-c2ccco2)nc(OCCN2CCOCC2)n1,105% (inactive)
21,COc1ccc2nc3cc([N+](=O)[O-])ccc3c(NNc3ccccc3)c2c1,58.3% (inactive)
22,COc1cc(OC)cc(C2=C3CC[C@@H]4[C@H](CC[C@]5(C)C(=O)CC[C@@H]45)C3=CC3C(O)c4cccnc4N4C(=O)COC234)c1 (stereo not given in full),105% (inactive)
23,O=C(Nc1cccc2ccccc12)NC1CC1,96% (inactive)
24,O=S(=O)(c1ccc(OCCO)cc1)c1ccc(OCCO)cc1,101% (inactive)
25,COc1c(CCC[P+](c2ccccc2)(c2ccccc2)c2ccccc2)cc2c(c1OC)OCO2,-28% (active)
26,C/C(=N\NC(=O)/C=C/CC(=O)O)c1nnn(-c2ccc([N+](=O)[O-])cc2)c1C,99.8% (inactive)
27,Cc1ccc(S(=O)(=O)N(CC[C@@H]2C[C@H]2c2cc3ccccc3o2)S(=O)(=O)c2ccc(C)cc2)cc1,80% (inactive)
28,COc1cc(/C=N\NC(=O)c2ccc3nc(-c4ccc(Br)cc4)[nH]c3c2)cc(OC)c1OC,37.2% (inactive)
29,O=C1C(Cl)=C(Nc2ccc(O)cc2)C(=O)N1Cc1ccc(Cl)cc1,5.88% (active)
30,CCCCCCCCCCCCCCCCCC1=NC(C)(CO)CO1 (stereo not given),82% (inactive)
